Data from PubChem BioAssay (NCI).
Compounds without any hit were thinned out: in the full panel of roughly 83,000, 20% have a hit.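 Each cell line was grown in a 96-well plate and treated with one concentration of compound for 48 hours. Values below 10 were considered active.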 Values without a mark were called inactive. Calls of active or inactive are those of the source.

Tests used:
Assay in all cases: NCI-60 one-dose screen, 48 h (100 = growth as untreated, 0 = no growth, -100 = all killed)
Details in all cases: 10 µM unless noted
T-47D breast = system: T-47D breast
BT-549 breast = system: BT-549 breast
MCF7 breast = system: MCF7 breast
HCT-116 colon = system: HCT-116 colon
HCC-2998 colon = system: HCC-2998 colon
KM12 colon = system: KM12 colon
SW-620 colon = system: SW-620 colon
MDA-MB-435 melanoma = system: MDA-MB-435 melanoma

`Cc1ccc(NC2=C(Cl)C(=O)c3nc(C)ccc3C2=O)cc1` was tested, and the growth (T-47D breast) was -47.5% (active), the growth (BT-549 breast) was 44.9% and the growth (MCF7 breast) was -66.1% (active). For the same compound, the growth (HCT-116 colon) was -39.5% (active), the growth (HCC-2998 colon) was 4.99% (active) and the growth (KM12 colon) was 36.6%.

With `CCOC(=O)C1=C(N)Oc2c(sc3c(CC)cccc23)C1c1ccc(F)cc1` (centres undefined) the growth (T-47D breast) was 26.8%, the growth (BT-549 breast) was 73.6% and the growth (SW-620 colon) was 22.3%. For the same compound, the growth (MCF7 breast) was 10.2%, the growth (HCT-116 colon) was 25.5% and the growth (HCC-2998 colon) was 61.4%. For the same compound, the growth (KM12 colon) was 24%.

With `CCc1cccc2c1S/C(=C/c1ccc(OC)cc1)C2=O` the growth (T-47D breast) was 53.9%, the growth (BT-549 breast) was 55.5% and the growth (SW-620 colon) was 30%. It also gave a growth (MCF7 breast) of 22.3%, a growth (HCT-116 colon) of 34.3% and a growth (HCC-2998 colon) of 77.7%. The growth (KM12 colon) was 28.6%.

`CCCCCCn1c(-c2ccc(C(=O)O/N=C(\N)c3ccc(OC)cc3)cc2)nc(-c2ccccc2)c1-c1ccccc1` was tested, and the growth (T-47D breast) was -30.4% (active), the growth (BT-549 breast) was -2.06% (active) and the growth (SW-620 colon) was -1.32% (active). For the same compound, the growth (MCF7 breast) was -39.3% (active), the growth (HCT-116 colon) was -56.1% (active) and the growth (HCC-2998 colon) was 3.48% (active). For the same compound, the growth (KM12 colon) was 15.7%.

In the case of `O=S(=O)(Nc1ccc(-c2nc(-c3cccc(OCCN4CCOCC4)c3)c(-c3ccnc(Br)c3)[nH]2)cc1)c1ccccc1`, the growth (T-47D breast) is reported as 26.6%, the growth (BT-549 breast) is reported as 54.3% and the growth (SW-620 colon) is reported as 43.5%. The growth (MCF7 breast) was 9.52% (active), the growth (HCT-116 colon) was 23.6% and the growth (HCC-2998 colon) was 19.1%. For the same compound, the growth (KM12 colon) was 8.86% (active).

Compound `O=C(CCN1C(=O)/C(=C/c2ccc(O)cc2)SC1=S)Nc1ccccc1` has a growth (T-47D breast) of 104%, a growth (BT-549 breast) of 93.1% and a growth (SW-620 colon) of 102%. The growth (MCF7 breast) was 96.6%, the growth (HCT-116 colon) was 98.2% and the growth (HCC-2998 colon) was 111%. For the same compound, the growth (KM12 colon) was 99.1%.

Compound `C=C1CC[C@@]2(C#N)[C@H]3[C@H](CC[C@@H]2C)[C@@H](C)C[C@@H](CC(C)(C)C#N)[C@H]13` has a growth (T-47D breast) of 21.5%, a growth (MDA-MB-435 melanoma) of 35.9% and a growth (SW-620 colon) of 49.9%. For the same compound, the growth (MCF7 breast) was 21.1%, the growth (HCT-116 colon) was 14.5% and the growth (HCC-2998 colon) was 37.3%.

Compound `CCCCn1c(-c2ccc(-c3nc(-c4ccc(Cl)cc4)no3)cc2)nc(-c2ccccc2)c1-c1ccccc1` has a growth (T-47D breast) of 76.3%, a growth (BT-549 breast) of 101% and a growth (MCF7 breast) of 79%. It also gave a growth (HCT-116 colon) of 75.4%, a growth (HCC-2998 colon) of 105% and a growth (KM12 colon) of 95.2%.

For `CCCCCCn1c(-c2ccc(C(=O)O/N=C(\N)c3ccc4c(c3)OCO4)cc2)nc(-c2ccccc2)c1-c1ccccc1`, the growth (T-47D breast) was -11.9% (active), the growth (BT-549 breast) was 43.5% and the growth (SW-620 colon) was 37.8%. The growth (MCF7 breast) was 7.05% (active), the growth (HCT-116 colon) was 2.68% (active) and the growth (HCC-2998 colon) was 44%. The growth (KM12 colon) was 31.8%.

`CCOC(=O)c1sc2ncc(-c3ccc(OC)cc3)n2c1C` showed a growth (T-47D breast) of 93.6%, a growth (BT-549 breast) of 102% and a growth (MCF7 breast) of 89.9%. It also gave a growth (HCT-116 colon) of 92.4%, a growth (HCC-2998 colon) of 105% and a growth (KM12 colon) of 101%.

`CCc1cccc2c3c(sc12)C(c1ccc(F)cc1)C(C#N)=C(N)O3` (centres undefined) gave a growth (T-47D breast) of 42.1%, a growth (BT-549 breast) of 19.7% and a growth (SW-620 colon) of 30.3%. It also gave a growth (MCF7 breast) of 16.1%, a growth (HCT-116 colon) of 17.7% and a growth (HCC-2998 colon) of 15.4%. For the same compound, the growth (KM12 colon) was 25.1%.

With `CCOC(=O)Nc1ccc(-c2nc(-c3cccc(OC)c3)c(-c3ccnc(Br)c3)[nH]2)cc1` the growth (T-47D breast) was 13%, the growth (BT-549 breast) was 56.1% and the growth (SW-620 colon) was 46.9%. It also gave a growth (MCF7 breast) of 17.3%, a growth (HCT-116 colon) of 25.4% and a growth (HCC-2998 colon) of 40.9%. It also gave a growth (KM12 colon) of 24.7%.

For `CCc1cccc2c3c(sc12)C(c1ccc(Cl)cc1)C(C#N)=C(N)O3` (centres undefined), the growth (T-47D breast) was 27.8%, the growth (BT-549 breast) was 50.8% and the growth (SW-620 colon) was 33.4%. It also gave a growth (MCF7 breast) of 10.3%, a growth (HCT-116 colon) of 17.9% and a growth (HCC-2998 colon) of 17.5%. For the same compound, the growth (KM12 colon) was 18.5%.

For `O=C(O)CCC(=O)Nc1nnc(-c2ccccc2)s1`, the growth (T-47D breast) was 94.3%, the growth (MDA-MB-435 melanoma) was 100% and the growth (SW-620 colon) was 108%. The growth (MCF7 breast) was 79.9%, the growth (HCT-116 colon) was 103% and the growth (HCC-2998 colon) was 102%.

With `Cc1ccc(C(CC(=O)O)c2c(C)[nH][nH]c2=O)cc1` (centres undefined) the growth (T-47D breast) was 86.6%, the growth (BT-549 breast) was 103% and the growth (SW-620 colon) was 108%. For the same compound, the growth (MCF7 breast) was 100%, the growth (HCT-116 colon) was 107% and the growth (HCC-2998 colon) was 108%. For the same compound, the growth (KM12 colon) was 101%.

`Cc1ccc2c(n1)C(=O)C(Cl)=C(Nc1ccccc1C(C)C)C2=O` showed a growth (T-47D breast) of 52.7%, a growth (BT-549 breast) of 74.9% and a growth (SW-620 colon) of 48.2%. It also gave a growth (MCF7 breast) of 21.1%, a growth (HCT-116 colon) of 25.1% and a growth (HCC-2998 colon) of 113%. For the same compound, the growth (KM12 colon) was 88%.

In the case of `CC1=C(C)C(=O)C(Nc2cccc(C(=O)OC(C)(C)C)c2)=C(Br)C1=O`, the growth (T-47D breast) is reported as -0.52% (active), the growth (BT-549 breast) is reported as 92.9% and the growth (SW-620 colon) is reported as 91.3%. It also gave a growth (MCF7 breast) of 27.1%, a growth (HCT-116 colon) of 62.3% and a growth (HCC-2998 colon) of 100%. The growth (KM12 colon) was 99.9%.

`CCOC(=O)C1=C(N)Oc2c(sc3c(C)cccc23)C1c1ccc(OC)cc1` (centres undefined) showed a growth (T-47D breast) of 26%, a growth (BT-549 breast) of 49.6% and a growth (SW-620 colon) of 20.3%. The growth (MCF7 breast) was 7.65% (active), the growth (HCT-116 colon) was 18.4% and the growth (HCC-2998 colon) was 74.4%. The growth (KM12 colon) was 27.4%.

In the case of `O=C(Nc1ccc(-c2nc(-c3cccc(OCCN4CCOCC4)c3)c(-c3ccnc(Br)c3)[nH]2)cc1)c1ccccc1`, the growth (T-47D breast) is reported as 27.6%, the growth (BT-549 breast) is reported as 45% and the growth (SW-620 colon) is reported as 2.49% (active). For the same compound, the growth (MCF7 breast) was -46% (active), the growth (HCT-116 colon) was 10% (active) and the growth (HCC-2998 colon) was 11.3%. The growth (KM12 colon) was 0.737% (active).

`Cc1cccc2c1S/C(=C/c1ccc([N+](=O)[O-])cc1)C2=O` gave a growth (T-47D breast) of 85%, a growth (BT-549 breast) of 124% and a growth (SW-620 colon) of 30.2%. The growth (MCF7 breast) was 9.54% (active), the growth (HCT-116 colon) was 17.1% and the growth (HCC-2998 colon) was 122%. For the same compound, the growth (KM12 colon) was 107%.

`CCn1cnc2c1c(=O)[nH]c(=O)n2CC1CCC(CNS(=O)(=O)c2ccc(OC3CCOCC3)c(F)c2)CC1` (centres undefined) gave a growth (T-47D breast) of 19.9%, a growth (BT-549 breast) of 72.7% and a growth (MCF7 breast) of 26.7%. For the same compound, the growth (HCT-116 colon) was 49.2%, the growth (HCC-2998 colon) was 63.9% and the growth (KM12 colon) was 59.9%.

`COc1ccc(C2C(C#N)=C(N)Oc3c2sc2c(C)cccc32)cc1` (centres undefined) gave a growth (T-47D breast) of 46.9%, a growth (BT-549 breast) of 25.1% and a growth (SW-620 colon) of 26%. For the same compound, the growth (MCF7 breast) was 10.8%, the growth (HCT-116 colon) was 13.2% and the growth (HCC-2998 colon) was 11%. For the same compound, the growth (KM12 colon) was 11.7%.

Compound `CCCCCCCCCCCCCCCCCCOc1ccc(CC(=O)OCC[N+]2(C)CCCCC2)cc1` has a growth (T-47D breast) of 92.6%, a growth (BT-549 breast) of 112% and a growth (SW-620 colon) of 96.2%. For the same compound, the growth (MCF7 breast) was 91%, the growth (HCT-116 colon) was 57.7% and the growth (HCC-2998 colon) was 97.4%. For the same compound, the growth (KM12 colon) was 101%.

With `O=C(CCN1C(=O)/C(=C/c2ccc(O)cc2)SC1=S)Nc1ccc(Cl)cc1` the growth (T-47D breast) was 102%, the growth (SW-620 colon) was 101% and the growth (MCF7 breast) was 89%. For the same compound, the growth (HCT-116 colon) was 92.2% and the growth (HCC-2998 colon) was 115%.

`Cc1ccc(-c2nc3c(c(-c4ccccc4)nn3-c3ccccc3)c(-c3ccc(O)cc3)c2C#N)cc1` gave a growth (T-47D breast) of 61.2%, a growth (MDA-MB-435 melanoma) of 64.5% and a growth (SW-620 colon) of 62.8%. For the same compound, the growth (MCF7 breast) was 26.4%, the growth (HCT-116 colon) was 42.4% and the growth (HCC-2998 colon) was 95.3%. It also gave a growth (KM12 colon) of 55.9%.

In the case of `O=c1[nH]c2c(ccc3cnccc32)c2c1CCC2`, the growth (T-47D breast) is reported as -7.41% (active), the growth (MDA-MB-435 melanoma) is reported as -60.1% (active) and the growth (SW-620 colon) is reported as -11.9% (active). The growth (MCF7 breast) was -4.54% (active), the growth (HCT-116 colon) was 4.41% (active) and the growth (HCC-2998 colon) was -51.8% (active). For the same compound, the growth (KM12 colon) was -17.9% (active).
